High-throughput results as filed in PubChem BioAssay.
Sampled rows, rich in hits. Any-hit rate of the full collection: about 2.4%.
INS-1E GSIS act = GLuc luminescence reporter in INS-1E cells, primary screen for activators of glucose-dependent secretion of insulin | INS-1E GLuc reporter insulin secretion, 2-3 h | hit rate 0.61% among 370,000 | activation, % at 16.6 µM | AID 743287;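 active means lowest replicate activation of at least 40%, so every replicate reaches that level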
miR122 inh = miR-122 inhibition in Huh7 cells; Huh7 miR-122 Renilla luciferase sensor, 48 h; neutral wells = 0, positive control = 100; hit rate 0.3% among 340,000; activation (reporter increase), % at 12.5 µM;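 active means mean replicate activation score at least 90 and every replicate individually at or above 90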;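 further: higher luciferase means less miR-122 activity so hits act as miR-122 inhibitors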
MITF act = MITF TRPM1 promoter activation in melanoma cells; SK-MEL-5 TRPM1-promoter luciferase, 24 h; % of positive control, neutral wells = 0; activation, % at 12.5 µM; hit rate 0.75% among 300,000; AID 588334;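 active means mean activation of at least 80% with every replicate also reaching 80%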
NSD2 inh = inhibitors of human histone methyltransferase NSD2; AID 743445; NSD2 peptide methylation, AlphaScreen, 120 min; inhibition, % at 12.5 µM; O96028; hit rate 0.54% among 310,000
Dyrk1A ADPGlo = inhibitors of rat Dyrk1A kinase | ADP-Glo luminescence, NFATc1 peptide | inhibition, % at 12.5 µM | hit rate 0.43% among 310,000
Wnt act = activates Wnt/beta-catenin signaling in a reporter cell assay; activator, plate reader; activation, % at 9.35 µM; hit rate 1.2% among 300,000; AID 743398; in the data active means activation above about 30%, passing the limit was not always enough
Hits are given with their value; ! = a repeat was not active. Unless noted, no stated cut-off is given here; in the data, active means inhibition above about 50%; inactive means the rest.

How did C[C@@H]1CN([C@H](C)CO)C(=O)c2cc(-c3cncnc3)cnc2O[C@@H]1CN(C)C(=O)Cc1ccccn1 do in these assays?
INS-1E GSIS act: inactive; miR122 inh: inactive

How did COc1cccc(C(=O)Nc2cccc(-c3ccc4nncn4n3)c2)c1OC do in these assays?
INS-1E GSIS act: inactive; miR122 inh: inactive; MITF act: inactive; Dyrk1A ADPGlo: inactive; Wnt act: inactive

How did CCNc1nc(NOC)nc(OCC#N)n1 do in these assays?
INS-1E GSIS act: 47; MITF act: inactive; NSD2 inh: inactive; Dyrk1A ADPGlo: inactive; Wnt act: inactive

What do the screens show for `C[C@@H]1CN([C@@H](C)CO)S(=O)(=O)c2ccc(C#CC3CC3)cc2O[C@H]1CN(C)CC1CCCC1`?
INS-1E GSIS act: inactive; miR122 inh: inactive

How did C[C@H]1CCCCO[C@H](CN(C)S(=O)(=O)c2ccc(F)cc2)[C@@H](C)CN([C@@H](C)CO)C(=O)c2cc(NC(=O)Nc3ccc(F)cc3)ccc2O1 do in these assays?
INS-1E GSIS act: inactive; miR122 inh: inactive

Results for N[C@@H](Cc1cc(I)c(Oc2ccc(O)c(I)c2)c(I)c1)C(=O)O ?
miR122 inh: 93.2!; MITF act: inactive; Dyrk1A ADPGlo: inactive; Wnt act: inactive

What do the screens show for `CC(C)(C)NC(=O)C(c1cc2ccccc2o1)n1c(=O)c(-c2ccco2)nc2ccccc21` (stereo not drawn)?
INS-1E GSIS act: inactive; Wnt act: inactive

How did CC(C)(C)C(=O)OCc1nc(-c2ccc(F)cc2)cs1 do in these assays?
INS-1E GSIS act: inactive; miR122 inh: inactive; MITF act: 110; NSD2 inh: inactive; Dyrk1A ADPGlo: inactive; Wnt act: inactive

Results for C[C@H](CO)N1C[C@H](C)[C@@H](CN(C)C(=O)Nc2cccc3ccccc23)OCCCC[C@H](C)Oc2ccc(NC(=O)Nc3ccc(C(F)(F)F)cc3)cc2C1=O ?
INS-1E GSIS act: inactive; miR122 inh: inactive

What do the screens show for `O=C(Nc1ccc([N+](=O)[O-])cc1NC(=O)c1ccccc1)c1ccccc1`?
INS-1E GSIS act: 85; miR122 inh: inactive; MITF act: inactive; NSD2 inh: inactive; Dyrk1A ADPGlo: inactive; Wnt act: inactive

What do the screens show for `O=C(OC(C(=O)NCc1cccs1)c1ccccn1)c1cccs1` (stereo not drawn)?
miR122 inh: inactive; MITF act: inactive; NSD2 inh: inactive; Dyrk1A ADPGlo: inactive; Wnt act: inactive

Results for CCN(Cc1ccccc1)S(=O)(=O)c1ccccc1Br ?
INS-1E GSIS act: 41.4; miR122 inh: inactive; MITF act: inactive; Dyrk1A ADPGlo: inactive; Wnt act: inactive

How did c1ccc(CNc2nnnn2-c2ccccc2)cc1 do in these assays?
miR122 inh: 127.6; MITF act: inactive; NSD2 inh: inactive; Dyrk1A ADPGlo: inactive; Wnt act: inactive

What do the screens show for `Nc1cccc(C#Cc2ccc3c(=O)c4ccccc4oc3c2)c1`?
MITF act: 132.5; Dyrk1A ADPGlo: inactive; Wnt act: inactive

What do the screens show for `COc1ccccc1CCn1cnc(-c2ccccc2F)c1CC(C)C`?
INS-1E GSIS act: 41.9; Wnt act: inactive

What do the screens show for `Nc1ccc(C#Cc2ccc3oc4ccccc4c(=O)c3c2)cc1`?
MITF act: inactive; Dyrk1A ADPGlo: inactive; Wnt act: inactive

How did CS(=O)(=O)NN1C(=O)c2ccccc2NC1c1cc2ccccc2nc1Cl (stereo not drawn) do in these assays?
INS-1E GSIS act: inactive; miR122 inh: inactive; MITF act: inactive; Dyrk1A ADPGlo: inactive; Wnt act: 52.1

Results for Cc1cccn2cc(CNS(=O)(=O)c3ccc4ccccc4c3)nc12 ?
INS-1E GSIS act: 65; miR122 inh: inactive; MITF act: inactive; NSD2 inh: inactive; Dyrk1A ADPGlo: inactive; Wnt act: inactive

Results for C[C@@H]1CN([C@H](C)CO)C(=O)c2cc(NC(=O)Cc3ccccc3)ccc2O[C@@H](C)CCCCO[C@H]1CN(C)S(=O)(=O)c1cn(C)cn1 ?
INS-1E GSIS act: inactive; miR122 inh: inactive

What do the screens show for `O=C(/C=C/c1c(F)cccc1Cl)Nc1ccncc1`?
INS-1E GSIS act: inactive; miR122 inh: inactive; MITF act: inactive; NSD2 inh: inactive; Dyrk1A ADPGlo: inactive

What do the screens show for `O=C(Nc1cccnc1Cl)C1=NN(c2ccccc2)C(=O)CC1`?
INS-1E GSIS act: 47.7; miR122 inh: inactive; MITF act: inactive; NSD2 inh: inactive; Dyrk1A ADPGlo: inactive; Wnt act: inactive

What do the screens show for `O=S(=O)(Nc1nc2c(s1)CCCC2)c1ccc2ccccc2c1`?
miR122 inh: inactive; MITF act: inactive; NSD2 inh: inactive; Dyrk1A ADPGlo: inactive

Results for COc1ccc(/C=C/C(=O)Oc2ccc(/C=N/NC(=O)c3ccccc3)cc2)cc1OC ?
INS-1E GSIS act: 128.9; miR122 inh: inactive; MITF act: inactive; NSD2 inh: inactive; Dyrk1A ADPGlo: inactive

How did Cc1noc(C)c1NC(=O)N(C)C[C@@H]1Oc2ccc(NC(=O)Nc3ccc(C(F)(F)F)cc3)cc2C(=O)N([C@H](C)CO)C[C@H]1C do in these assays?
INS-1E GSIS act: inactive; miR122 inh: inactive

Results for CN(C)/N=C/C=C1\CCC/C(=C/c2cccs2)C1=O ?
INS-1E GSIS act: inactive; miR122 inh: inactive; MITF act: inactive; NSD2 inh: inactive; Dyrk1A ADPGlo: inactive; Wnt act: 51.7

Results for COc1ccc(-n2nnc3c(SCC(=O)N4CCCc5ccccc54)ncnc32)cc1 ?
INS-1E GSIS act: inactive; miR122 inh: inactive; MITF act: inactive; Dyrk1A ADPGlo: inactive; Wnt act: 50

How did Cn1c2ccccc2c(=O)c2cc(C#Cc3ccc(N)cc3)ccc21 do in these assays?
INS-1E GSIS act: inactive; MITF act: inactive; Dyrk1A ADPGlo: inactive; Wnt act: inactive

How did O=C(Oc1cccc(/C=N/Nc2nc(Nc3ccccc3)nc(N3CCOCC3)n2)c1)c1ccco1 do in these assays?
INS-1E GSIS act: inactive; MITF act: 103; NSD2 inh: inactive; Dyrk1A ADPGlo: inactive; Wnt act: inactive

How did CC(=O)N1C[C@H]2[C@@H](c3ccccc31)[C@@H](CO)N2C(=O)CC1CC1 do in these assays?
INS-1E GSIS act: inactive; miR122 inh: inactive

What do the screens show for `c1ccc(-n2ncc3c(NCCN4CCCCC4)ncnc32)cc1`?
miR122 inh: inactive; MITF act: inactive; NSD2 inh: inactive; Dyrk1A ADPGlo: inactive

Results for O=C(C[C@H]1CC[C@H]2[C@@H](COC[C@@H](O)CN2C(=O)c2ccc(F)cc2)O1)Nc1ccc(-c2ccccc2)cc1 ?
INS-1E GSIS act: inactive; miR122 inh: inactive

What do the screens show for `CCNC(=O)NC(=O)COC(=O)c1ccccc1SCC(=O)NC(=O)NCC`?
miR122 inh: inactive; MITF act: inactive; NSD2 inh: inactive; Dyrk1A ADPGlo: inactive; Wnt act: 53.1

Results for CCc1ccc(CN(C)C(=O)c2cc(S(=O)(=O)N3CCOCC3)ccc2N2CCCC2)cc1 ?
INS-1E GSIS act: inactive; MITF act: inactive; NSD2 inh: inactive; Dyrk1A ADPGlo: inactive; Wnt act: inactive

How did CC(=O)Nc1nc2ccccc2[nH]1 do in these assays?
INS-1E GSIS act: inactive; MITF act: inactive; NSD2 inh: inactive; Dyrk1A ADPGlo: inactive; Wnt act: inactive
